# Screening results from PubChem BioAssay.
# Hits are enriched below; roughly 2.5% of the tested compounds scored in any of these assays.
# ANO1 block: blocks the mouse calcium-activated chloride channel TMEM16A. 310,000 compounds, 1.2% hits. Q8BHY3. HEK293 TMEM16A/YFP iodide influx fluorescence, ionomycin. normalized B-score (activity score, 25-100; higher = stronger inhibition) at 10 µM;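 active = ratio plate-corrected score three or more library SD toward inhibition, starting fluorescence score within five deviations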;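 also: score derived from kinetic fluorescence span divided by baseline fluorescence per well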
# TMEM16A act: mouse TMEM16A channel activation, primary screen | HEK293 TMEM16A/YFP-H148Q/I152L, iodide quench fluorescence; active compounds read low | B-score at 10 µM | 340,000 compounds, 0.3% hits | AID 623877;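 active = fluorescence-ratio B-score plate-corrected deviation score at least 3 library SD below zero, with starting fluorescence score within 5 deviations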;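 also: channel opened by trigger with iodide after compound preincubation; score built on the fluorescence ratio of max minus min over baseline; more negative score means more quench and so TMEM16A activation or potentiation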
# PKA-R1A act: PKA-R1A complex activation | P00514+P68181 | PKA-R1A dissociation, Cy5-IP20 fluorescence polarization; scaled: DMSO 0%, 113 µM cGMP 100% | activation, % at 11.4 µM | 340,000 compounds, 0.083% hits | AID 504707;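 active = percent activation above the mean of all tested compounds plus 3 SD, cut at about 19% in these data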;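 also: higher means more PKAc released from R1A so a rise in polarization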
# CHT inh: human CHT choline transport inhibition | Q9GZV3 | CHT-expressing cells, membrane potential dye, choline response; active compounds read low | B-score at 10 µM | 310,000 compounds, 0.86% hits;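 active = B-score over 3 SD under the library average, and starting fluorescence ratio not unusually high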;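 also: choline stimulus applied at its EC90 after an EC20 pre-addition; B-score computed on integrated fluorescence ratio after choline addition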
# Target sequence (Q9GZV3 whole entry, looked up): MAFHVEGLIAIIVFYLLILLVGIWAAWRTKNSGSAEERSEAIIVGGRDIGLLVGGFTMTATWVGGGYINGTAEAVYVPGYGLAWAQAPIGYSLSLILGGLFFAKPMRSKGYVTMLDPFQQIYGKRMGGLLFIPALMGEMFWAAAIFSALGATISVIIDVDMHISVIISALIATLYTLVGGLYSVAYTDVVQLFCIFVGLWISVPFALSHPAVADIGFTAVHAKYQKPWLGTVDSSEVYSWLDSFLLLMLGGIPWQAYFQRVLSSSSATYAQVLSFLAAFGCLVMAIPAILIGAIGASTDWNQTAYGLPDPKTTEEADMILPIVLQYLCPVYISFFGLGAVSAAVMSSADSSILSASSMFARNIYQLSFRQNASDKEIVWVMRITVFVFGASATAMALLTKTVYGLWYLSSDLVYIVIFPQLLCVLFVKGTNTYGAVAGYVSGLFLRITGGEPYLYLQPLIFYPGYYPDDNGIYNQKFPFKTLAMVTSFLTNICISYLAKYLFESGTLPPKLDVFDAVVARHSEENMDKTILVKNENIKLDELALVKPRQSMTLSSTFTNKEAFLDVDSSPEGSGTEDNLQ
# CHT PAM: allosterically activates the human high affinity choline transporter | Q9GZV3 | B-score at 10 µM | 310,000 compounds, 0.49% hits | CHT-expressing cells, membrane potential dye, choline EC20; active compounds read high; LV-AA mutant CHT in HEK293 cells | AID 488977;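 active = initial fluorescence not abnormally high and integrated response B-score, plate-corrected, over 3 SD above library mean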
# PKA-R2B activ: PKA-R2B complex activation | PKA-R2B holoenzyme dissociation, Cy5-IP20 fluorescence polarization; R2B truncated from residue 108, S112A mutant; 0% DMSO only, 100% 113 µM cGMP | activation, % at 11.4 µM | P22694+P31323 | AID 504700 | 340,000 compounds, 0.079% hits;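 active = activation above a cutoff set at the mean over all compounds plus 3 SD, cut at about 18% in these data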;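 also: higher means more holoenzyme dissociation and a rise in polarization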
# CHT activ conf: confirmation of human choline transporter (CHT) activators. shares compounds with CHT PAM. 2,500 compounds, 91% hits. activation, % at 10 µM. AID 504833. CHT-expressing cells, membrane potential dye fluorescence (FDSS); % of choline EC20–EC90 response window; HEK293 expressing CHT LV-AA mutant; choline added at its EC20;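 active = primary screen active, with duplicate mean activation above negative control mean plus 3 SD, cut at about 11% in these data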
# HEK293 MP dye: activity in parental HEK293 cells lacking CHT; shares compounds with CHT PAM; membrane potential dye fluorescence (FDSS); measured after EC20 choline addition; ratio readout change at 10 µM, hits read low; 2,500 compounds, 62% hits; AID 623908;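 active = duplicate-averaged ratio beyond 3 SD from buffer wells, up or down, though filed actives are nearly all decreases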
# * hit, by the source's call; i = inactive; x = not tested or not shown.
SMILES,ANO1 block,TMEM16A act,PKA-R1A act,CHT inh,CHT PAM,PKA-R2B activ,CHT activ conf,HEK293 MP dye
CN1C(=O)C(O)(C2COC(C)(C)CC2=O)c2cc(Br)ccc21 (configuration not stated),i,i,-5,i,6.8*,-3,8,i
O=C(NCCC(=O)N1CCN(c2ccccn2)CC1)c1ccc([N+](=O)[O-])cc1,x,i,0,x,x,0,x,x
COc1cc2c(cc1OC)C(c1cccs1)N(C(=S)NC(C)C)CC2 (configuration not stated),i,i,1,i,8.7*,-2,14*,i
CC1C(=O)C(C)C(c2ccccc2F)NC1c1ccccc1F (configuration not stated),i,i,-8,i,i,-9,28*,i
Cc1ccc(-n2cc(CNCCCn3ccnc3C)c(-c3ccc(F)cc3)n2)cc1,i,i,-6,i,i,5,32*,-32*
Cc1ccnc(N(C(=O)Nc2ccccc2)C2=NCC(C)(C)S2)c1,i,i,x,i,i,x,x,x
COc1ccccc1N1CC=C(c2cccc([N+](=O)[O-])c2)NC1=O,i,i,-14,i,i,3,x,x
CS(=O)(=O)Nc1ccc(S(=O)(=O)N2CCCCCC2)cc1,i,i,-7,i,i,7,x,x
CC(CC(F)(F)F)N1CCC(n2nccc2NC(=O)CCCc2ccccc2)CC1 (configuration not stated),i,i,2,i,i,-4,-3,i
Cc1ccc(CN2CCN(/N=C\C=C\c3ccccc3)CC2)cc1,i,i,-3,i,i,-2,x,x
Cc1ccc(-c2nnc(-c3cc(C)on3)o2)cc1,i,i,-15,i,i,-10,x,x
O=C1CCC(C(=O)N(Cc2cccs2)C2(C(=O)NC3CCCCC3)CCCCC2)N1 (configuration not stated),i,i,-2,i,7*,10,31*,i
Cc1occc1C(=O)N/N=C/c1cccc2ccccc12,i,i,5,i,i,-3,x,x
COc1ccc(-c2cn(-c3ccc(Cl)cc3)c3[n+]2CCCCC3)cc1,i,i,-6,i,7*,-16,51*,-21*
Cc1noc(C)c1COC(=O)c1ccccc1Oc1ccccc1,i,i,-5,i,i,1,14*,i
O=C(NC1CC(=O)N(c2ccccc2)C1)N1CCN(C(=O)c2ccco2)CC1 (configuration not stated),i,i,2,i,i,-7,x,x
O=C(O)CSCC(=O)N1CCN(c2ccnc3cc(Cl)ccc23)CC1,i,i,-10,i,i,-9,x,x
O=C(c1cc(F)ccc1F)C1CCCN(Cc2cccn2-c2ccccn2)C1 (configuration not stated),i,i,-17,i,13*,-1,42*,i
COc1ccc(Cn2c(C)ccc2C)cc1,i,i,-11,i,i,-6,x,x
CCN(Cc1ccccc1)C(=O)c1nn(-c2ccc(OC)cc2)c(=O)c2c1c1ccccc1n2C,i,i,5,i,i,-19,46*,i
CN(C)c1ccc(/C=C/c2cc[n+](C)cc2)cc1,i,i,2,i,6.5*,6,34*,i
COc1ccc(Cc2nnc(SCC(=O)NC3(C#N)CCCCC3)n2N)cc1,i,i,-8,i,i,-7,x,x
COc1ccc(Br)cc1CN(C)CC(=O)Nc1c(Cl)cccc1Cl,i,i,-7,i,i,-13,7,i
